Active and inactive are the calls of the source. Rule for the calls: active = hit-call score of the fitted dose curve at least 0.9, where 1 is the maximum; inactive = score below 0.9.

Read-out in experiment [1]: C-C motif chemokine 2 (Homo sapiens) (UniProt P13500)
The experiment can be described thus: BSK_KF3CT_MCP1: BioMAP Diversity Plus: KF3CT Assay for Monocyte Chemoattractant Protein 1 (MCP1/CCL2) Biomarker Activity (AID 2283073). To be noted: primary human keratinocytes with fibroblasts; actives raise or lower the signal. The essentials: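 Human keratinocyte plus foreskin fibroblast primary co-culture exposed to chemical for 24 h. MCP-1 levels measured by ELISA. Bidirectional curve fitting relative to DMSO negative control as baseline.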

Read-out in experiment [2]: Matrix Metallopeptidase 9 (MMP9), MMP9 (gene 4318)
The experiment can be described thus: BSK_KF3CT_MMP9: BioMAP Diversity Plus: KF3CT Assay for Matrix Metallopeptidase 9 (MMP9) Biomarker Activity (AID 2283074).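 For AC50: MMP9 protein level quantified by ELISA in the co-culture.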 To be noted: primary human keratinocytes with fibroblasts; actives raise or lower the signal. The method in brief: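 Values come from bidirectional fitting relative to DMSO of MMP-9 levels, which were measured by ELISA. Measurements were taken 24 h after chemical dosing of a keratinocyte and foreskin fibroblast co-culture.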

Read-out in experiment [3]: urokinase plasminogen activator (uPA), PLAU (gene 5328)
Put plainly: BSK_KF3CT_uPA: BioMAP Diversity Plus: KF3CT Assay for urokinase plasminogen activator (uPA) Biomarker Activity (AID 2283075). To be noted: primary human keratinocytes with fibroblasts; actives raise or lower the signal. The essentials: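 Values derive from bidirectional fitting against DMSO controls. Keratinocyte/foreskin fibroblast co-cultures received chemical; 24 h later uPA was detected by ELISA, with SRB total-protein staining in parallel wells for overt cytotoxicity.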

Read-out in experiment [4]: CD40, CD40 (gene 958)
The experiment can be described thus: BSK_LPS_CD40: BioMAP Diversity Plus: LPS Assay for CD40 Biomarker Activity (AID 2283076). To be noted: primary human HUVEC with PBMC; actives raise or lower the signal. The essentials: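 Primary human umbilical vein endothelial cells co-cultured with peripheral blood mononuclear cells, LPS-stimulated, were dosed with chemical and read 24 h later. CD40 levels were measured by ELISA and fitted bidirectionally against DMSO as negative control and baseline.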

Read-out in experiment [5]: E-selectin (Homo sapiens) (UniProt P16581)
Put plainly: BSK_LPS_Eselectin: BioMAP Diversity Plus: LPS Assay for Eselectin Biomarker Activity (AID 2283077). The conditions noted are these: primary human HUVEC with PBMC; actives raise or lower the signal. The essentials: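 Human umbilical vein endothelial cells co-cultured with peripheral blood mononuclear cells under LPS stimulation; E-selectin measured by ELISA 24 h after chemical dosing. Activity fitted bidirectionally against DMSO as negative control and baseline.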

Read-out in experiment [6]: Interleukin-8 (IL8), CXCL8 (gene 3576)
The experiment can be described thus: BSK_LPS_IL8: BioMAP Diversity Plus: LPS Assay for Interleukin-8 (IL8) Biomarker Activity (AID 2283078). The conditions noted are these: primary human HUVEC with PBMC; actives raise or lower the signal. The method in brief: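 Human umbilical vein endothelial cells co-cultured with PBMC were stimulated with LPS; IL-8 levels were measured by ELISA 24 h after chemical dosing. Activity was fitted bidirectionally against DMSO as negative control and baseline.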

Experiment [7] is described as follows: BSK_LPS_SRB: Viability Assessment in the BioMAP Diversity Plus: LPS Assay (AID 2283079).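 Note: total protein by sulforhodamine B absorbance as a cytotoxicity measure; measured one day after compound addition; fitted in both directions against DMSO so loss or gain of signal counts.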 To be noted: primary human HUVEC with PBMC. The essentials: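 Human umbilical vein endothelial cells co-cultured with PBMC (LPS system) were dosed for 24 h. Total protein was stained with 0.1% sulforhodamine B after 10% TCA fixation, read at 560 nm, and fitted bidirectionally against DMSO baseline.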

Read-out in experiment [8]: Interleukin-1 alpha (IL1a), IL1A (gene 3552)
Put plainly: BSK_LPS_IL1a: BioMAP Diversity Plus: LPS Assay for Interleukin-1 alpha (IL1a) Biomarker Activity (AID 2283080). To be noted: primary human HUVEC with PBMC; actives raise or lower the signal. The essentials:
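Human umbilical vein endothelial cells co-cultured with peripheral blood mononuclear cells were LPS-stimulated and exposed to test chemicals for 24 h. IL-1 alpha was quantified by ELISA, with bidirectional curve fitting against DMSO as the negative control and baseline.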

Read-out in experiment [9]: Monocyte Chemoattractant Protein-1 (MCP1), CCL2 (gene 6347)
Put plainly: BSK_LPS_MCP1: BioMAP Diversity Plus: LPS Assay for Monocyte Chemoattractant Protein-1 (MCP1) Biomarker Activity (AID 2283081).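 For AC50: co-culture stimulated with LPS; secreted MCP-1 protein quantified by ELISA in culture supernatant.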 To be noted: primary human HUVEC with PBMC; actives raise or lower the signal. The essentials: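 HUVEC plus PBMC co-culture (human primary cells, LPS system) exposed to test chemical for 24 h; MCP-1 measured by ELISA. Bidirectional curve fitting against DMSO baseline; parallel SRB total-protein staining flags overt cytotoxicity.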

A short description of experiment [10]: BSK_LPS_PGE2: BioMAP Diversity Plus: LPS Assay for Prostaglandin E2 (PGE2) Biomarker Activity (AID 2283082).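 For AC50: secreted prostaglandin E2 measured by ELISA in LPS-stimulated co-culture.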 The conditions noted are these: primary human HUVEC with PBMC; actives raise or lower the signal. The method in brief:
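PGE2 release measured by ELISA in an LPS-activated co-culture of human umbilical vein endothelial cells and peripheral blood mononuclear cells, read at 24 h post-dosing. DMSO served as baseline for bidirectional curve fitting.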

Read-out in experiment [11]: Macrophage colony-stimulating factor (MCSF), CSF1 (gene 1435)
Put plainly: BSK_LPS_MCSF: BioMAP Diversity Plus: LPS Assay for Macrophage colony-stimulating factor (MCSF) Biomarker Activity (AID 2283083). The conditions noted are these: primary human HUVEC with PBMC; actives raise or lower the signal. The method in brief:
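Human umbilical vein endothelial cells co-cultured with peripheral blood mononuclear cells were exposed to compound for 24 h. M-CSF levels were measured by ELISA, and bidirectional curve fitting used DMSO as the negative control and baseline.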

Read-out in experiment [12]: Tissue Factor, F3 (gene 2152)
The experiment can be described thus: BSK_LPS_TissueFactor: BioMAP Diversity Plus: LPS Assay for Tissue Factor Biomarker Activity (AID 2283084). To be noted: primary human HUVEC with PBMC; actives raise or lower the signal. The essentials:
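Human umbilical vein endothelial cells co-cultured with peripheral blood mononuclear cells were dosed and stimulated with LPS. Cell-surface CD142 was quantified by ELISA at 24 h. Activity was fitted bidirectionally against DMSO baseline.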

Read-out in experiment [13]: Tumor necrosis factor (Homo sapiens) (UniProt P01375)
Put plainly: BSK_LPS_TNFa: BioMAP Diversity Plus: LPS Assay for Tumour Necrosis Factor alpha (TNFa) Biomarker Activity (AID 2283085). To be noted: primary human HUVEC with PBMC; actives raise or lower the signal. The essentials:
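TNFa was quantified by ELISA in LPS-activated co-cultures of human endothelial cells and PBMC, 24 h post-dosing. Both increases and decreases versus DMSO were fitted.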

Read-out in experiment [14]: Vascular cell adhesion molecule 1 (VCAM1), VCAM1 (gene 7412)
The experiment can be described thus: BSK_LPS_VCAM1: BioMAP Diversity Plus: LPS Assay for Vascular cell adhesion molecule 1 (VCAM1) Biomarker Activity (AID 2283086). To be noted: primary human HUVEC with PBMC; actives raise or lower the signal. The method in brief:
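VCAM-1 quantified by ELISA in an LPS-activated co-culture of human endothelial cells and peripheral blood mononuclear cells, read 24 h post-treatment. Fitted in both directions versus DMSO; parallel SRB staining flags overt cytotoxicity.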

Read-out in experiment [15]: CD40, CD40 (gene 958)
Put plainly: BSK_SAg_CD40: BioMAP Diversity Plus: SAg Assay for CD40 Biomarker Activity (AID 2283088). To be noted: primary human HUVEC with PBMC; actives raise or lower the signal. The essentials: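 Human umbilical vein endothelial cells co-cultured with PBMC; CD40 levels measured by ELISA with fluorescence read-out 24 h after chemical dosing. Gain or loss of signal fitted bidirectionally against DMSO baseline.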

Read-out in another experiment: CD69, CD69 (gene 969)
The experiment can be described thus: BSK_SAg_CD69: BioMAP Diversity Plus: SAg Assay for CD69 Biomarker Activity (AID 2283089).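 For AC50: cell surface CD69 protein quantified by ELISA with fluorescence detection.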 To be noted: primary human HUVEC with PBMC; actives raise or lower the signal. The method in brief:
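HUVEC co-cultured with PBMC were dosed with chemical, and CD69 was measured by ELISA with fluorescence read-out 24 h later. Bidirectional curve fitting used DMSO as negative control and activity baseline.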

Read-out in experiment [16]: Monocyte Chemoattractant Protein-1 (MCP1), CCL2 (gene 6347)
The experiment can be described thus: BSK_SAg_MCP1: BioMAP Diversity Plus: SAg Assay for Monocyte Chemoattractant Protein-1 (MCP1) Biomarker Activity (AID 2283090). To be noted: primary human HUVEC with PBMC; actives raise or lower the signal. The method in brief: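 Values derive from bidirectional fitting of ELISA-measured MCP1 against DMSO controls. Readings were taken 24 h after dosing human vascular endothelial cells co-cultured with peripheral blood mononuclear cells under superantigen stimulation.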

Read-out in experiment [17]: E-selectin (Homo sapiens) (UniProt P16581)
The experiment can be described thus: BSK_SAg_Eselectin: BioMAP Diversity Plus: SAg Assay for Eselectin Biomarker Activity (AID 2283091). To be noted: primary human HUVEC with PBMC; actives raise or lower the signal. The method in brief:
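HUVEC co-cultured with PBMC, compound dosed then read at 24 h; E-selectin measured by ELISA. Activity fitted bidirectionally against DMSO as negative control and baseline.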

Read-out in the next experiment: CD38, CD38 (gene 952)
Put plainly: BSK_SAg_CD38: BioMAP Diversity Plus: SAg Assay for CD38 Biomarker Activity (AID 2283087). The conditions noted are these: primary human HUVEC with PBMC; actives raise or lower the signal. The essentials:
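CD38 quantified by ELISA (fluorescence) in a superantigen-activated endothelial cell–PBMC co-culture at 24 h post-dose. Activity fitted in both directions relative to DMSO; parallel SRB and Alamar Blue cytotoxicity read-outs.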

Sequence of E-selectin (Homo sapiens) (P16581 whole entry, looked up): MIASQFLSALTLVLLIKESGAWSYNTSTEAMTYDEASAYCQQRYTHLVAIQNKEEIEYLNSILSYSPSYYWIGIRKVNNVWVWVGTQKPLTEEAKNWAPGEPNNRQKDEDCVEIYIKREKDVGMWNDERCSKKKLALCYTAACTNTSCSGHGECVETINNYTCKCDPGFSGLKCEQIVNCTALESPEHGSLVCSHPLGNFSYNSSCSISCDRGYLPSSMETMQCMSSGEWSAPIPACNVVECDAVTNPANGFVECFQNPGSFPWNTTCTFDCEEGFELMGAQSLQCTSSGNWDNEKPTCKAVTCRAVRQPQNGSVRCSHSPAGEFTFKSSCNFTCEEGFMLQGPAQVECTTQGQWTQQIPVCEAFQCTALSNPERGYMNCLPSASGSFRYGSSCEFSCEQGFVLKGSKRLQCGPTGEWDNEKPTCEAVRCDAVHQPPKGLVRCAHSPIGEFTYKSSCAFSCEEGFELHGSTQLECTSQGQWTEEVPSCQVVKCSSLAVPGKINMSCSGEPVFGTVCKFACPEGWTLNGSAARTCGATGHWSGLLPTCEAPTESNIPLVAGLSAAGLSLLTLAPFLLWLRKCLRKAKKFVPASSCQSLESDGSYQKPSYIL
Sequence of Tumor necrosis factor (Homo sapiens) (P01375 whole entry, looked up): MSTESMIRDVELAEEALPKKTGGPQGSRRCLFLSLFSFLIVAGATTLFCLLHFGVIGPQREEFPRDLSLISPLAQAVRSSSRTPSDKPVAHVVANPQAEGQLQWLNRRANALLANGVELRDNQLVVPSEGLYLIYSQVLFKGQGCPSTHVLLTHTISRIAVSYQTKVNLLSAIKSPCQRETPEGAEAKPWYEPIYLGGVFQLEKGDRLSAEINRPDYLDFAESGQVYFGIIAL

For `Oc1ccccc1`, the outcome in [1] was “inactive”; in experiment [2], “inactive”; in experiment [3] it was “inactive”; in the experiment with CD40, CD40 (gene 958) [4], “inactive”; in experiment [5], “inactive”; in [6], “inactive”. Also, the result in experiment [7], in experiment [8], in [9], in experiment [10], in experiment [11] and in experiment [12] was inactive. Also, the outcome in experiment [13] is “inactive”; in experiment [14], “inactive”; with CD40, CD40 (gene 958) [15] it was “inactive”; in the experiment with CD69, CD69 (gene 969) it was “inactive”; in experiment [16] it was “inactive”; in [17] it was “inactive”.
Regarding `CCN(Cc1cccnc1)C(=O)c1cccc(Cl)c1[C@]1(C)C(=O)N(Cc2ccc(OC)cc2OC)c2ccc(Cl)cc21`, the result in experiment [1], in [3], in experiment [10] and in experiment [13] was inactive. Also, the AC50 – broadly, the concentration at which the activity in the assay is half-maximal – in experiment [2] was 4.21 µM (active); in experiment [5], 10.8 µM (active); in experiment [6] it was 5.54 µM (active); in experiment [7] it was 6.69 µM (active); in [8] it was 4.18 µM (active); in [9], 8.28 µM (active). The AC50 was 6.54 µM (active) in experiment [11]; 12.5 µM (active) in [12]; 5.26 µM (active) in experiment [14]; 5.55 µM (active) with CD40, CD40 (gene 958) [15]; 7.2 µM (active) with CD69, CD69 (gene 969); 5.36 µM (active) in [16]. Moreover, the AC50 in [17] was 7.27 µM (active).
Consider `CCCCCCCC[Si](OCC)(OCC)OCC`, for which the outcome in experiment [1] was “inactive”; in experiment [3], “inactive”; with CD40, CD40 (gene 958) [4], “inactive”; in experiment [5] it was “inactive”; in experiment [6], “inactive”; in experiment [7], “inactive”. The outcome in experiment [8], in experiment [9], in experiment [10], in [11], in experiment [12] and in experiment [13] was inactive. Besides, the outcome is “inactive” in the experiment with CD40, CD40 (gene 958) [15] and “inactive” in [16]. Further, the AC50 in experiment [2] was 27.6 µM (active); in experiment [14] it was 30.1 µM (active); with CD69, CD69 (gene 969) it was 25.4 µM (active); in [17] it was 20.7 µM (active).
Regarding `Cc1oc2c(NC(=O)c3c(Cl)cccc3Cl)cccc2c1C(C)(C)O`, the outcome in experiment [1], in [2], in experiment [3], in experiment [6], in experiment [8] and in [9] was inactive. Moreover, the result in experiment [11], in [13] and in experiment [14] was inactive. Further, the AC50 is 6.04 µM (active) in experiment [5]; 26.5 µM (active) in experiment [7]; 21.1 µM (active) in experiment [10]; 4.5 µM (active) in [12]; 21.3 µM (active) with CD38, CD38 (gene 952); 20.9 µM (active) with CD40, CD40 (gene 958) [15]. Further, the AC50 is 19.2 µM (active) in the experiment with CD69, CD69 (gene 969); 7.57 µM (active) in experiment [16]; 7.6 µM (active) in experiment [17].

(Values after PubChem BioAssay (EPA / NIEHS).)
